This passage reports binding signal results from article PMC11006913.

What all share (test): PBM; 200 nM protein, PBS
Common to all, as to details: dsDNA, one strand shown

Experiment [1] has as its target HESX1 (Homo sapiens, UniProt Q9UBX0 95-180, R165K).
Experiment [2] concerns the target HESX1 (Homo sapiens, UniProt Q9UBX0 95-180).
In experiment [3] the target is PROP1 (Homo sapiens, UniProt O75360 56-141).
Experiment [4] addresses HESX1 (Homo sapiens, UniProt Q9UBX0 95-180, R109Q).
Experiment [5] deals with PROP1 (Homo sapiens, UniProt O75360 56-141, R99H).
In experiment [6] the target is HESX1 (Homo sapiens, UniProt Q9UBX0 95-180, P111T).
Experiment [7] addresses PROP1 (Homo sapiens, UniProt O75360 56-141, F88S).
In experiment [8] the target is HESX1 (Homo sapiens, UniProt Q9UBX0 95-180, F115L).
The target in experiment [9] is VAX1 (Homo sapiens, UniProt Q5SQQ9 86-172).
Experiment [10] deals with VAX1 (Homo sapiens, UniProt Q5SQQ9 86-172, T142I).
The target in experiment [11] is VAX1 (Homo sapiens, UniProt Q5SQQ9 86-172, K157R).
Experiment [12] addresses T1, NKX2-6 (Homo sapiens, UniProt A6NCS4 118-204).
T1 sequence: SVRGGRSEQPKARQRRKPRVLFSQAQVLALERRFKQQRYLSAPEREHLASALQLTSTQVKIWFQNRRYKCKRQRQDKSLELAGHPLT

The next experiment concerns the target PITX2 (Homo sapiens, UniProt Q99697 72-157).
In experiment [13] the target is T2, NKX2-6 (Homo sapiens, UniProt A6NCS4 118-204, F151L).
T2 sequence: T1 sequence with F34L

Substitutions are numbered along the chain they refer to.

Chain of HESX1 (Homo sapiens, UniProt Q9UBX0 95-180) (Q9UBX0 95-180): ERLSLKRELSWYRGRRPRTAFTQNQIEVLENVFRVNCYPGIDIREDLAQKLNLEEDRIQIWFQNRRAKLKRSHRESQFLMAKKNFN
Chain of PROP1 (Homo sapiens, UniProt O75360 56-141, F88S) (O75360 56-141 F88S): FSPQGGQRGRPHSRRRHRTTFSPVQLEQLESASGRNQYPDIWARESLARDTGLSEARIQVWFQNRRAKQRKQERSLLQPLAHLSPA
Chain of HESX1 (Homo sapiens, UniProt Q9UBX0 95-180, F115L) (Q9UBX0 95-180 F115L): as the sequence (Q9UBX0 95-180) above, with F21L counted along it
Chain of PROP1 (Homo sapiens, UniProt O75360 56-141) (O75360 56-141): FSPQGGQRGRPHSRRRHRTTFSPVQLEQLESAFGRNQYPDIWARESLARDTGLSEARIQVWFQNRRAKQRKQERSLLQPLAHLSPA
Chain of HESX1 (Homo sapiens, UniProt Q9UBX0 95-180, R165K) (Q9UBX0 95-180 R165K): as the sequence (Q9UBX0 95-180) above, with R71K counted along it
Chain of HESX1 (Homo sapiens, UniProt Q9UBX0 95-180, P111T) (Q9UBX0 95-180 P111T): as the sequence (Q9UBX0 95-180) above, with P17T counted along it
Chain of HESX1 (Homo sapiens, UniProt Q9UBX0 95-180, R109Q) (Q9UBX0 95-180 R109Q): as the sequence (Q9UBX0 95-180) above, with R15Q counted along it
Chain of PROP1 (Homo sapiens, UniProt O75360 56-141, R99H) (O75360 56-141 R99H): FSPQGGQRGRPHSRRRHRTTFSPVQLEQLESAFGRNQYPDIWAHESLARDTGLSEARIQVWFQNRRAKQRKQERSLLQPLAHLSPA
Chain of VAX1 (Homo sapiens, UniProt Q5SQQ9 86-172, K157R) (Q5SQQ9 86-172 K157R): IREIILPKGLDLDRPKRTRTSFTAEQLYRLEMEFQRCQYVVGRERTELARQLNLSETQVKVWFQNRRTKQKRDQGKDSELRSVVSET
Chain of VAX1 (Homo sapiens, UniProt Q5SQQ9 86-172, T142I) (Q5SQQ9 86-172 T142I): as the sequence (Q5SQQ9 86-172 K157R) above, with T57I, R72K counted along it
Chain of VAX1 (Homo sapiens, UniProt Q5SQQ9 86-172) (Q5SQQ9 86-172): as the sequence (Q5SQQ9 86-172 K157R) above, with R72K counted along it

For CAAGCCGC, the binding signal was 6.58 upbm affinity estimate (log intensity, higher = more binding, comparable within an allelic series) in the experiment with HESX1 [1]; 6.44 upbm affinity estimate (log intensity, higher = more binding, comparable within an allelic series) with HESX1 [2]; 6.56 upbm affinity estimate (log intensity, higher = more binding, comparable within an allelic series) in the experiment with PROP1 [3]; 6.54 upbm affinity estimate (log intensity, higher = more binding, comparable within an allelic series) in the experiment with HESX1 [4]; 6.8 upbm affinity estimate (log intensity, higher = more binding, comparable within an allelic series) in the experiment with PROP1 [5]; 6.58 upbm affinity estimate (log intensity, higher = more binding, comparable within an allelic series) with HESX1 [6]. Also, the binding signal is 6.57 upbm affinity estimate (log intensity, higher = more binding, comparable within an allelic series) in the experiment with PROP1 [7] and 6.56 upbm affinity estimate (log intensity, higher = more binding, comparable within an allelic series) with HESX1 [8].
For the sequence GCAGCGCA, the binding signal is 6.45 upbm affinity estimate (log intensity, higher = more binding, comparable within an allelic series) in the experiment with HESX1 [1]; 6.27 upbm affinity estimate (log intensity, higher = more binding, comparable within an allelic series) with HESX1 [2]; 6.75 upbm affinity estimate (log intensity, higher = more binding, comparable within an allelic series) with PROP1 [3]; 6.54 upbm affinity estimate (log intensity, higher = more binding, comparable within an allelic series) with HESX1 [4]; 6.76 upbm affinity estimate (log intensity, higher = more binding, comparable within an allelic series) with PROP1 [5]; 6.47 upbm affinity estimate (log intensity, higher = more binding, comparable within an allelic series) in the experiment with HESX1 [6]. For the same sequence, the binding signal in the experiment with PROP1 [7] is 6.81 upbm affinity estimate (log intensity, higher = more binding, comparable within an allelic series); with HESX1 [8], 6.53 upbm affinity estimate (log intensity, higher = more binding, comparable within an allelic series).
CTAGGCCC: the binding signal is 6.43 upbm affinity estimate (log intensity, higher = more binding, comparable within an allelic series) in the experiment with HESX1 [1]; 6.46 upbm affinity estimate (log intensity, higher = more binding, comparable within an allelic series) in the experiment with HESX1 [2]; 6.51 upbm affinity estimate (log intensity, higher = more binding, comparable within an allelic series) with HESX1 [4]; 6.58 upbm affinity estimate (log intensity, higher = more binding, comparable within an allelic series) in the experiment with HESX1 [6]; 6.46 upbm affinity estimate (log intensity, higher = more binding, comparable within an allelic series) in the experiment with HESX1 [8].
Regarding AAGGAGGC, the binding signal in the experiment with HESX1 [1] was 6.49 upbm affinity estimate (log intensity, higher = more binding, comparable within an allelic series); in the experiment with HESX1 [2], 6.42 upbm affinity estimate (log intensity, higher = more binding, comparable within an allelic series); with HESX1 [4] it was 6.53 upbm affinity estimate (log intensity, higher = more binding, comparable within an allelic series); with HESX1 [6] it was 6.52 upbm affinity estimate (log intensity, higher = more binding, comparable within an allelic series); with HESX1 [8] it was 6.51 upbm affinity estimate (log intensity, higher = more binding, comparable within an allelic series).
Turning to AGTCGCGC, the binding signal with HESX1 [1] was 6.38 upbm affinity estimate (log intensity, higher = more binding, comparable within an allelic series); with HESX1 [2], 6.32 upbm affinity estimate (log intensity, higher = more binding, comparable within an allelic series); in the experiment with HESX1 [4] it was 6.51 upbm affinity estimate (log intensity, higher = more binding, comparable within an allelic series); with VAX1 [9], 7.29 upbm affinity estimate (log intensity, higher = more binding, comparable within an allelic series); in the experiment with HESX1 [6], 6.45 upbm affinity estimate (log intensity, higher = more binding, comparable within an allelic series); in the experiment with HESX1 [8] it was 6.58 upbm affinity estimate (log intensity, higher = more binding, comparable within an allelic series). The binding signal with VAX1 [10] was 7.12 upbm affinity estimate (log intensity, higher = more binding, comparable within an allelic series); in the experiment with VAX1 [11], 7.18 upbm affinity estimate (log intensity, higher = more binding, comparable within an allelic series).
For CGCTCCTC, the binding signal was 6.29 upbm affinity estimate (log intensity, higher = more binding, comparable within an allelic series) with HESX1 [1]; 6.25 upbm affinity estimate (log intensity, higher = more binding, comparable within an allelic series) with HESX1 [2]; 6.53 upbm affinity estimate (log intensity, higher = more binding, comparable within an allelic series) in the experiment with HESX1 [4]; 6.33 upbm affinity estimate (log intensity, higher = more binding, comparable within an allelic series) in the experiment with HESX1 [6]; 6.5 upbm affinity estimate (log intensity, higher = more binding, comparable within an allelic series) with HESX1 [8].
Consider CAATATCG, for which the binding signal in the experiment with HESX1 [1] is 7.31 upbm affinity estimate (log intensity, higher = more binding, comparable within an allelic series); in the experiment with HESX1 [2] it was 7.37 upbm affinity estimate (log intensity, higher = more binding, comparable within an allelic series); with HESX1 [4] it was 7.14 upbm affinity estimate (log intensity, higher = more binding, comparable within an allelic series); in the experiment with HESX1 [6] it was 7.2 upbm affinity estimate (log intensity, higher = more binding, comparable within an allelic series).
For the sequence CTGCCAGC, the binding signal with HESX1 [1] is 6.31 upbm affinity estimate (log intensity, higher = more binding, comparable within an allelic series); with HESX1 [2], 6.34 upbm affinity estimate (log intensity, higher = more binding, comparable within an allelic series); with NKX2-6 [12], 9.39 upbm affinity estimate (log intensity, higher = more binding, comparable within an allelic series); with PITX2, 8.09 upbm affinity estimate (log intensity, higher = more binding, comparable within an allelic series); with HESX1 [4], 6.43 upbm affinity estimate (log intensity, higher = more binding, comparable within an allelic series); in the experiment with HESX1 [6] it was 6.51 upbm affinity estimate (log intensity, higher = more binding, comparable within an allelic series). In addition, the binding signal was 9.37 upbm affinity estimate (log intensity, higher = more binding, comparable within an allelic series) with NKX2-6 [13] and 6.4 upbm affinity estimate (log intensity, higher = more binding, comparable within an allelic series) in the experiment with HESX1 [8].
Take CGCCAGGC: the binding signal with HESX1 [1] was 6.38 upbm affinity estimate (log intensity, higher = more binding, comparable within an allelic series); in the experiment with HESX1 [2] it was 6.37 upbm affinity estimate (log intensity, higher = more binding, comparable within an allelic series); with HESX1 [4], 6.46 upbm affinity estimate (log intensity, higher = more binding, comparable within an allelic series); with HESX1 [6], 6.32 upbm affinity estimate (log intensity, higher = more binding, comparable within an allelic series); in the experiment with HESX1 [8] it was 6.44 upbm affinity estimate (log intensity, higher = more binding, comparable within an allelic series).
As to AGCCGAGC, the binding signal in the experiment with HESX1 [1] is 6.4 upbm affinity estimate (log intensity, higher = more binding, comparable within an allelic series); in the experiment with HESX1 [2], 6.26 upbm affinity estimate (log intensity, higher = more binding, comparable within an allelic series); with HESX1 [4] it was 6.48 upbm affinity estimate (log intensity, higher = more binding, comparable within an allelic series); with HESX1 [6], 6.46 upbm affinity estimate (log intensity, higher = more binding, comparable within an allelic series); with HESX1 [8] it was 6.45 upbm affinity estimate (log intensity, higher = more binding, comparable within an allelic series).
For the sequence GAAAGGCC, the binding signal in the experiment with HESX1 [1] was 6.41 upbm affinity estimate (log intensity, higher = more binding, comparable within an allelic series); with HESX1 [2] it was 6.39 upbm affinity estimate (log intensity, higher = more binding, comparable within an allelic series); with PROP1 [3], 6.76 upbm affinity estimate (log intensity, higher = more binding, comparable within an allelic series); in the experiment with HESX1 [4] it was 6.49 upbm affinity estimate (log intensity, higher = more binding, comparable within an allelic series); in the experiment with PROP1 [5], 6.79 upbm affinity estimate (log intensity, higher = more binding, comparable within an allelic series); with HESX1 [6], 6.47 upbm affinity estimate (log intensity, higher = more binding, comparable within an allelic series). Further, the binding signal with PROP1 [7] was 6.75 upbm affinity estimate (log intensity, higher = more binding, comparable within an allelic series); with HESX1 [8], 6.63 upbm affinity estimate (log intensity, higher = more binding, comparable within an allelic series).
